Hsp70 activator: Hsp70 transcriptional activators, primary screen, cell-based, HeLa, Hsp70 promoter luciferase, luminescence, 10 µM | AID 1203, 2008 | HeLa Hsp70 promoter luciferase reporter; scaled: vehicle 0, proteasome-inhibitor control 100% | 200,000 tested, 0.04% active | activation, % at 10 µM;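 active means activation above the mean across all tested compounds plus 3 SD, cutoff set per campaign, cut at about 5.5% in these data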;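 further: 100% = MG132 at 30 µM as the positive control and 0% = DMSO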
Wee1 degr inh: Wee1 degradation inhibitors, primary screen, cell-based, HeLa, Wee1K328M-luciferase, luminescence | Wee1-like protein kinase (Homo sapiens), P30291 | HeLa Luc-Wee1K328M stability; 100% = proteasome inhibitor MG132 effect | reporter increase, % at 5 µM | 220,000 tested, 1.2% active | AID 1321, 2008;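 active means activation above the mean of all tested compounds plus 3 SD, set per screening run, cut at about 8.8% in these data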;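 further: cells exposed to compound for 20 h before luminescence read; 0% = DMSO alone and 100% = MG132 at 30 µM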
Target sequence (P30291 whole entry K328M): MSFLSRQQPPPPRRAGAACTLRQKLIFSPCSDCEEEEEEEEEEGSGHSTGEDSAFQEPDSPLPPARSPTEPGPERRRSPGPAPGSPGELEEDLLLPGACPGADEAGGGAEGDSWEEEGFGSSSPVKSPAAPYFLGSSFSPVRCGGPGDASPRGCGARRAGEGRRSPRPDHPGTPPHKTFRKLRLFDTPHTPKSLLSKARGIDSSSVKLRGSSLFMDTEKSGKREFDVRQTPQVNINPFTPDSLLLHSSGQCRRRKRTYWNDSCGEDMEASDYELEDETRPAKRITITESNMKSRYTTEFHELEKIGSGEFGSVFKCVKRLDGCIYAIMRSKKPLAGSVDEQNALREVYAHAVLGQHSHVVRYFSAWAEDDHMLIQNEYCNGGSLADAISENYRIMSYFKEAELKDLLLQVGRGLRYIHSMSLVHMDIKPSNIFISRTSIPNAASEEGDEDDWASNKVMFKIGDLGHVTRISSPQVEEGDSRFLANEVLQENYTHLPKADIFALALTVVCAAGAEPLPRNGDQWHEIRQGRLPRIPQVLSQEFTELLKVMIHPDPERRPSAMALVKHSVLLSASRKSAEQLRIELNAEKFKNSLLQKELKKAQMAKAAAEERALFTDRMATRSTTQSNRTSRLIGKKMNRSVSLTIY
NF-kB neuron act: activators of NF-kB expression in neurons, primary screen, cell-based, HTS. fold change at 12.5 µM. 190,000 tested, 1.6% active. human neuronal cells, NF-kB reporter expression; hits give high values. AID 1239, 2008; in the data active means fold change above about 3.3
STAT1 activator: STAT1 signaling activators, primary screen, cell-based, HTS, luciferase reporter; activation (% of control), % at 5.5 µM; 200,000 tested, 2.6% active; NIH 3T3 STAT1-luciferase reporter, IFN-gamma, luminescence; 100% = IFN-gamma alone, no compound; AID 932, 2007;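 active means activation above the screen-wide mean activation plus 3 SD, cut at about 130% in these data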;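 further: raw ratio to IFN-gamma control signal so 100% means no change and 0% no light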
APP 5'UTR act: activators of APP 5'UTR luciferase reporter, primary screen, SH-SY5Y cells; 190,000 tested, 1% active; AID 1276, 2008; SH-SY5Y APP 5'UTR luciferase reporter, luminescence; zero percent = DMSO vehicle wells; activation, % at 2 µM;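 active means activation above a set limit, based on mean plus 3 SD of controls, cut at about 140% in these data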
APP 5UTR inh: inhibitors of APP translation via 5'UTR reporter, primary screen, APP 5'UTR luciferase, SH-SY5Y cells. 190,000 tested, 0.82% active. SH-SY5Y APP 5'UTR-luciferase reporter, luminescence. AID 1285, 2008. inhibition, % at 2 µM;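 active means inhibition above a set limit, derived from the sample mean plus 3 SD, cut at about 45% in these data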
Starred values were filed as active, the others as inactive; . = no result shown. Compounds with a hit are over-represented: about 4.8% of the library has one in this group of screens.

SMILES	Hsp70 activator	Wee1 degr inh	NF-kB neuron act	STAT1 activator	APP 5'UTR act	APP 5UTR inh
COc1cc2c(cc1NC(=O)c1ccccc1F)CCCC2	0	-3	2.5	138*	74	-74
CC(C)N(c1nnc(N)s1)C(C)C	0	3	0.92	92	14	-14
CC12CCC(=O)N1C(C(=O)OCC(=O)Nc1cccc(S(=O)(=O)N3CCCCCC3)c1)CS2 (centres undefined)	0	0	1.6	95	-5	4
CCOC(=O)Cc1c(C)nc2c(-c3cccc(Br)c3)cnn2c1C	0	10*	1.3	82	3	-3
O=c1c2ccccc2cnn1-c1ccc2ccccc2c1	0	3	3.4*	131*	168*	-168
Cc1ccc(-c2nsc3c(N4CCC(C(N)=O)CC4)ncnc23)cc1	0	6	1.7	104	142*	-142
COc1ncccc1-c1nnn(-c2ccc(Cl)nc2)n1	0	9.7*	1.8	115	28	-28
Cc1[nH]n(-c2ccccc2)c(=O)c1N=Nc1cccc(S(=O)(=O)N2CCOCC2)c1	0	2	0.49	105	0	0
CCC(C)/C(C)=N/NC(=O)CSc1nc2ccccc2[nH]1 (centres undefined)	0	2	1.3	94	-12	12
c1ccc(-c2nc3ccccc3o2)nc1	0	-1	1.4	126	48	-48
Cc1cc(C(=O)NNC(=O)c2ccc(S(=O)(=O)N(C)C)cc2)c(C)o1	0	9.5*	1.2	97	6	-6
O=S(=O)(c1cnc[nH]1)N1CCCCCC1	0	13*	1	95	-6	6
COc1ccc(-c2nc3cc(NC(=S)NC(=O)Cc4ccccc4)ccc3o2)cc1	0	0	2.1	102	69	-69
COc1cccc(/C=N/Nc2ncnc3scc(-c4ccccc4)c23)c1O	-1	1	0.69	106	-89	89*
Cc1ccc(OCCc2csc(N)n2)cc1	0	1	2	114	29	-29
CC(C)(C)NC(=O)CSc1nnc(NC(=O)c2ccccc2Cl)s1	0	0	1.1	109	-46	46*
COc1cc(OC)c(OC)cc1/C=C1\CCC(C2CCCC2)C1=O (centres undefined)	0	-1	1.3	91	8	-8
CNC(=O)c1nnsc1S(=O)(=O)c1ccc(Cl)cc1	0	-3	0.14	90	-95	95*
O=C(Oc1ccc2ccccc2c1Cl)N1CCCC1	0	0	5.1*	144*	143*	-143
CS(=O)(=O)c1cccc(NC(=O)c2ccc(Cl)c(Cl)c2)c1	0	-2	1.4	108	23	-23
Oc1ccc2c(c1)oc1cc(O)ccc12	0	-4	7*	95	2	-2
Cc1nc2cc(C(=O)OCC(=O)Nc3cccc(Cl)c3)ccc2n1-c1ccccc1	0	-3	1.1	104	5	-5
COCCn1c(C)cc(C(=O)COC(=O)c2ccc(Br)o2)c1C	0	3	1.1	106	268*	-268
COCCn1c(C)cc(C(=O)COC(=O)CNC(=O)c2ccccc2)c1C	0	0	1	96	-7	7
CC(=O)Nc1ccc(Oc2cnccn2)cc1	0	1	1	91	-8	8
SMILES	Hsp70 activator	Wee1 degr inh	NF-kB neuron act	STAT1 activator	APP 5'UTR act	APP 5UTR inh
CCO[C@H]1OC(C(=O)NCc2nc3ccccc3[nH]2)=C[C@@H](C2CC2)[C@@H]1CCCO	0	1	1.6	108	-86	86*
O=[N+]([O-])c1cccc(N/N=C/c2cc([N+](=O)[O-])ccc2O)c1	0	8	1.6	114	7	-8
CC1=C(C(=O)OCCOc2ccccc2)C(c2coc3ccccc3c2=O)C2=C(CCCC2=O)N1 (centres undefined)	0	3	1	93	20	-20
CC(CCc1ccccc1)NC(=O)C(=O)Nc1ccccc1 (centres undefined)	0	8	2	140*	56	-56
O=C(O)COn1c(-c2ccccc2)nc2ccc(Cl)cc21	0	1	1.7	103	7	-8
O=C1NCCCC1C(=O)N1CCN(C(c2ccccc2)c2ccccc2)CC1 (centres undefined)	0	4	.	110	-38	50*
Cc1cc(NCCCn2ccnc2)n2ncc(-c3ccc(Cl)cc3)c2n1	0	6	1.3	156*	253*	-253
O=C(/C=C/c1cccs1)Nc1cccc(NC(=O)/C=C/c2cccs2)n1	0	1	0.71	121	45	-45
COCCNC(=O)[C@H](C)[C@H]1C[C@]1(C)[C@H](NC(=O)OCc1ccccc1)c1ccccc1	0	9.1*	1.1	94	-4	4
Cc1ccccc1-c1nc2sc3c(c2c(=O)o1)CCC3	0	-1	4*	104	14	-14
O=[N+]([O-])c1cn(-c2nc(-c3ccco3)cc(C(F)(F)F)n2)cn1	0	-1	1.3	98	-16	16
Cc1cc(Nc2ccc([N+](=O)[O-])cc2)nc2ccccc12	0	0	1.2	112	6	-6
O=C(O)CCC(=O)c1ccc2c(c1)CCCC2	0	15*	0.88	102	6	-6
O=C(CN1CCN(c2ccc(F)cc2)CC1)NCc1cccs1	0	9.0*	0.83	105	8	-8
COc1ccc(NC(=O)c2ccc(-c3ccccc3Cl)o2)cc1	0	2	2.2	130*	49	-49
O=C(N/N=C1\CCc2ccccc21)c1ccc(O)cc1	0	8	3.3	142*	138*	-138
CC1CN(C(=S)Nc2ccccc2)N(c2ccccc2)C1 (centres undefined)	0	0	0.78	99	-13	13
O=C(NCc1ccco1)c1ccc2ccccc2c1	0	1	1.4	134*	86	-86
CC(O)CNc1nc2ccccc2n1-c1ncnc2sc3c(c12)CCC3 (centres undefined)	0	-3	0.51	89	5	-5
CC(=O)Nc1ccc(Nc2ncnc3c2cnn3-c2ccccc2)cc1	0	7	2.1	127	20	-20
O=C(c1ccc2c(c1)OCO2)N1CCN(c2ccccc2)CC1	0	-1	1.2	98	17	-17
Cc1cc(C)c(NC(=S)NC(NC(=O)c2ccccc2)C(Cl)(Cl)Cl)c(C)c1 (centres undefined)	0	-3	0.94	104	1	-1
C=CCSc1nnc(-c2ccc(Cl)cc2Cl)o1	0	2	7.5*	120	159*	-159
CCN(C(=O)c1ccnc(C(C)(C)C)c1)c1ccccc1	0	-1	1.1	101	4	-4
CSc1nc2ccccc2n1CC(=O)Nc1ccccc1	0	-1	0.8	93	2	-2
Cc1ccc2c(c1)c1ccc3c(c1n2C)C(=O)C=CC3=O	.	-2	.	.	.	.
OC(COc1ccc2ccccc2c1Cl)CN1CCOCC1 (centres undefined)	0	1	2.1	134*	40	-40
Cc1nn(-c2ccccc2Cl)c(Cl)c1/C=N/Nc1cccc(C(=O)O)c1	0	-1	9.8*	81	3	-3

Screening results: PubChem BioAssay, several laboratories
